SENP6 inh – SENP6 protease inhibitors, primary screen, biochemical, luminescence, uHTS. Recombinant SENP6 catalytic domain, aminoluciferin luminescence. inhibition, % at 10 µM. 330,000 tested, 1.8% active. AID 2599, 2010;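 active = inhibition above about 50% at the single tested dose, limit read from the data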
SENP7 block – SENP7 protease inhibitors, primary screen, biochemical, luminescence, uHTS; Sentrin-specific protease 7 (Homo sapiens), Q9BQF6; recombinant SENP7, Z-RLRGG-aminoluciferin luminescence, 40 min; inhibition, % at 5 µM; 330,000 tested, 1.5% active; AID 434973, 2010;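 active = inhibition above about 50% at the single test dose, limit read from the data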
Target sequence (Q9BQF6 706-1050 limits assumed): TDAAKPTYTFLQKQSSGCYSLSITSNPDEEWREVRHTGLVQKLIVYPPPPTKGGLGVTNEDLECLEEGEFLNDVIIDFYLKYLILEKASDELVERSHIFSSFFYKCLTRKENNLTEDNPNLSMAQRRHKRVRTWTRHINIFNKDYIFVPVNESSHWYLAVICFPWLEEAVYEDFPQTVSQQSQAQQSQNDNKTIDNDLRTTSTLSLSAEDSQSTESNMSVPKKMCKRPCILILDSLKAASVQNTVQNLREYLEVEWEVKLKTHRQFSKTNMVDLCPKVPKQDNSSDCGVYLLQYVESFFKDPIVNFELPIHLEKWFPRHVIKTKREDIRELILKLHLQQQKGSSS
Platelet DG rel – inhibitors of platelet dense granule secretion, primary screen, cell-based, MLPCN, human platelets; human platelet-rich plasma, SFLLRN dense granule ATP release, luminescence; inhibition, %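 (compounds screened at 7.5 µM in platelet-rich plasma)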; 300,000 tested, 0.22% active; AID 1663, 2009;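 active = mean replicate score, as percent of positive control, at or above 50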
SENP8 block-1 – SENP8 protease inhibitors, primary screen, biochemical, luminescence | purified SENP8, Z-RLRGG-aminoluciferin cleavage | 330,000 tested, 1.2% active | AID 2540, 2010 | Sentrin-specific protease 8 (Homo sapiens), Q96LD8 | inhibition, % at 10 µM; in the data active = inhibition above about 50%
Target sequence (Q96LD8 whole entry, looked up): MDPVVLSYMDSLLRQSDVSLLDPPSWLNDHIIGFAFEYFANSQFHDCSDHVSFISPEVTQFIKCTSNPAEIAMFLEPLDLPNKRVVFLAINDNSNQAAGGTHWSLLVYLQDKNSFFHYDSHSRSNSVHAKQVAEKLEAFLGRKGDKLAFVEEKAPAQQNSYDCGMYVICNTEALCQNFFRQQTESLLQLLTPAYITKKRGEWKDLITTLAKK
SENP8 block-2 – human SENP8 protease inhibitors, primary screen, biochemical, fluorescence, Nedd8 protein substrate, uHTS; Sentrin-specific protease 8 (Homo sapiens), Q96LD8; recombinant SENP8; inhibition, % at 20 µM; 360,000 tested, 0.64% active; AID 602440, 2012; in the data active = inhibition mostly above about 40%, no sharp cut-off; inactive = mostly below about 27%
Numbers stand for hits; 0 = inactive; - = not tested or not shown. Most compounds without a hit are left out; they make up all but 2.4% or so of the library.

SMILES | SENP6 inh | SENP7 block | Platelet DG rel | SENP8 block-1 | SENP8 block-2
CC1=NN(c2ccc(N)cc2)C(=O)C1 | 0 | 0 | 0 | 0 | 68
N#C/C(=C\c1ccc(N2CCOCC2)o1)C(=O)Nc1ccc(O)cc1 | 0 | 0 | 0 | 0 | 0
CCOC(=O)c1c(C)oc2c1c(C=NC1CCS(=O)(=O)C1)c(O)c1ccccc12 (stereo not given) | - | - | 0 | - | 0
Cc1[nH]n(-c2cccc3ccccc23)c(=O)c1/C=N/c1sc2c(c1C#N)CCC2 | 0 | 0 | 0 | 0 | 0
CC(C)NC(=O)Nc1ccc2c(c1)C(=O)N([C@H](C)CO)C[C@H](C)[C@@H](CN(C)C(=O)NC(C)C)O2 | - | - | - | - | 0
CC1(C(=O)Nc2ccc(S(=O)(=O)Nc3ncccn3)cc2)CCCC1 | 0 | 0 | - | 0 | 0
CCC(C)[C@H](NC(=O)OC(C)(C)C)C(=O)N/N=C/c1ccc2nccnc2c1 (stereo not given in full) | 0 | 0 | 0 | 0 | 0
CCCCCCn1c(O)c(/C=C2\C=NN=C2c2ccccc2)sc1=S | 0 | 0 | 0 | 0 | 42.2
Oc1ccc(C=Nc2ccc3ncccc3c2)c(O)c1 | 84.2 | 0 | 0 | 88.6 | -
COc1ccc(-c2cc(=O)oc3cc(OCC(=O)Nc4ccc(CCO)cc4)ccc23)cc1 | 0 | 0 | 0 | 0 | 0
CCN(CC)P(=O)(c1ccccc1)c1c(C)nc2ccccn12 (stereo not given) | 0 | 0 | 0 | 0 | 0
O=C(O)C1Nc2c(O)cc(Cl)c([N+](=O)[O-])c2C2C=CCC12 (stereo not given) | 0 | 0 | 0 | 0 | 46
CCOC(=O)c1c[nH][nH]c1=O | 0 | 0 | 0 | 0 | 0
COc1ccccc1N1CCN(C(=O)N2CCOCC2)CC1 | 0 | 0 | 0 | 0 | 0
O=C(N/N=C/C(Br)=C/c1ccccc1)c1cccs1 | 62 | 0 | 0 | 51 | 0
O=[N+]([O-])c1cc(N=Nc2ccc3ccccc3c2)ccc1O | - | - | 54.5 | - | 0
Cc1ccc(N=Cc2cccc(O)c2O)c(C)c1 | 0 | 0 | 0 | 0 | 110
Cc1cc(C)nc(NS(=O)(=O)c2ccc(NC(=O)c3ccc4c(c3)OCCO4)cc2)n1 | 0 | 0 | 0 | 0 | 0
Cc1cn(CC(=O)NCCN2CCOCC2)c(=O)[nH]c1=O | - | - | - | - | 0
O=C(NCc1ccncc1)c1ccc(NS(=O)(=O)c2ccc(F)cc2)cc1 | 0 | 0 | - | 0 | 0
CCOP(=O)(C1=C(O)C(=O)C(C(C)(C)C)=CC1=O)c1ccccc1 (stereo not given) | - | - | - | - | 87
Cc1noc(C)c1C(=O)Nc1ccc2ccccc2c1 | 0 | 0 | 0 | 0 | 0
Nc1n[nH]c(N)c1N=Nc1cccc(C(F)(F)F)c1 | 0 | 0 | 0 | 0 | 44.1
O=c1c2ccccc2sc2c(CO)ccc(NCCN3CCCCC3)c12 | - | - | - | - | 41.0
Nc1[nH]n(-c2ccccc2)c(=O)c1N=Nc1ccc2c(c1)OCO2 | 64 | 69 | 0 | 52 | 52
SMILES | SENP6 inh | SENP7 block | Platelet DG rel | SENP8 block-1 | SENP8 block-2
O=c1oc(Nc2ccc(F)cc2)nc2ccccc12 | 0 | 0 | 70 | 0 | 0
O=C(O)c1cccnc1C(=O)O | 0 | 0 | - | 0 | 41
CCOC(=O)c1cccc(NC(=O)Cn2c(CC(=O)N3CCCC3)nc3ccccc32)c1 | 76 | 0 | 0 | 0 | -
COc1ccc(OCC(=O)Nc2cccc(-c3nc4ccccc4o3)c2)cc1 | 0 | 0 | 0 | 0 | 0
CCOC(=S)SCc1cn2cccc(C)c2n1 | 0 | 0 | 0 | 0 | 0
Cc1cc(NC(=O)c2cc3cccc([N+](=O)[O-])c3[nH]2)ccc1F | 73 | 77 | 0 | 61 | 0
C/C(=C\C(=S)Nc1ccccc1)Nc1cccc2ccccc12 | 83.2 | 0 | 0 | 71.4 | 0
Nc1ccc(Oc2ccc3nc(-c4ccccc4)c(-c4ccc([N+](=O)[O-])cc4)nc3c2)cc1 | 0 | 0 | 0 | 0 | 43.4
COc1ccc(Cl)cc1NC(=O)c1cc(S(=O)(=O)N2CCCC2)cn1C | 0 | 0 | 63 | 0 | 0
Cc1cc(C)n2[nH]c(=O)c(N=Nc3cccc(Cl)c3)c2n1 | 0 | 0 | 0 | 0 | 47.9
CCCCOc1ccc(S(=O)(=O)N2CCN(C)CC2)cc1 | 0 | 0 | 0 | 0 | 0
CCC(C)c1ccccc1N1CC(C(=O)Nc2cc(S(=O)(=O)N3CCOCC3)ccc2OC)CC1=O (stereo not given) | 0 | 0 | 0 | 0 | 0
O=Cc1cc(N=Nc2ccc(S(=O)(=O)O)cc2)ccc1O | 0 | 0 | 0 | 0 | 0
CCC(Oc1ccccc1)C(=O)NC1C(=O)N2C1SC(C)(C)C2C(=O)O (stereo not given) | 0 | 61 | 0 | 0 | 0
Cc1cc(C)n2[nH]c(=O)c(N=Nc3cccc(C(F)(F)F)c3)c2n1 | 0 | 0 | 0 | 0 | 52.7
Cc1ccc(NC(=O)CCn2c(=O)[nH]c3ccsc3c2=O)cc1F | 0 | 0 | 0 | 0 | 0
CCCCn1c(N)c(N(CCOC)C(=O)COC(=O)CNC(=O)c2ccc(Cl)c(Cl)c2)c(=O)[nH]c1=O | - | - | - | - | 0
CC(=O)NCc1cn2c(C)csc2n1 | 0 | 0 | 83 | 0 | 0
CCCCC(=Nc1ccc(N)cc1)C1=C(O)C(C(=O)OC)C(C)(C)CC1=O (stereo not given) | 0 | 0 | 0 | 0 | 54
Nc1n[nH]c(N)c1N=Nc1ccc(Cl)cc1 | 0 | 0 | 0 | 0 | 54.5
Cc1ccc(Nc2nc(=O)c3cc([N+](=O)[O-])ccc3s2)cc1 | 0 | 0 | 0 | 0 | 0
O=C1C(NS(=O)(=O)c2ccc(Br)cc2)=C(N2CCCCC2)C(=O)c2ccccc21 | 0 | 0 | 0 | 0 | 64
CCCCN1C(=O)/C(=C/C=C2/CC(C)(C)CN2C)SC1=S | 0 | 0 | 0 | 0 | 46
O=C(Oc1ccc[nH]c1=O)c1cc([N+](=O)[O-])cc([N+](=O)[O-])c1 | 88 | 0 | 0 | 66 | 0
O=C(CCC1CCCCC1)Nc1cccnc1 | 0 | 0 | 0 | 0 | 36
SMILES | SENP6 inh | SENP7 block | Platelet DG rel | SENP8 block-1 | SENP8 block-2
O=C(Nc1ccccc1N1CCCC1)c1cc2ccccc2o1 | 63 | 0 | 0 | 0 | 0
O=[N+]([O-])c1ccccc1/C=C\C=N\N1CCN(c2ccccc2)CC1 | 0 | 0 | 0 | 0 | 0
O=C(NCCCN1CCOCC1)C1(c2ccccc2)CCCC1 | 0 | 0 | 70 | 0 | 0
c1ccc(-c2cc3ccccc3[nH]2)cc1 | 0 | 0 | 0 | 0 | 0
O=C(CN1CCN(c2ccccc2)CC1)N1N=CCC1c1ccccc1 (stereo not given) | 0 | 0 | 78 | 0 | 0
CCCCN(C)C(=O)CNC(=O)c1nn(-c2ccc(OC)cc2OC)c(=O)c2ccccc12 | 0 | 0 | 0 | 0 | 0
CCc1ccc(C(=O)O)cc1 | 0 | 0 | 0 | 0 | 0
CN(C)c1ccc(C(CNC(=O)c2ccc(-c3ccccc3)cc2)N2CCOCC2)cc1 (stereo not given) | 0 | 0 | 0 | 0 | 0
CN(Cc1ccc([N+](=O)[O-])cc1)c1ccccc1 | - | - | - | - | 0

High-throughput results as filed in PubChem.
